# Screening results deposited in PubChem by National Center for Advancing Translational Sciences (NCATS).
# AmpC inh no detg – blocks E. coli AmpC beta-lactamase in detergent-free assay; Potency, µM (top dose mostly 57.1 µM), inactives show at the top dose activity change, negative = inhibition, usual class: inhibitors; AmpC nitrocefin hydrolysis, absorbance 480 nm, 0.0001% Triton; 330,000 tested, 0.52% active; P00811;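 also: plate controls were no compound for no effect and no enzyme for full effect; nearly all actives have a fitted effect of over 20% in size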
# Target sequence (P00811 whole entry, looked up): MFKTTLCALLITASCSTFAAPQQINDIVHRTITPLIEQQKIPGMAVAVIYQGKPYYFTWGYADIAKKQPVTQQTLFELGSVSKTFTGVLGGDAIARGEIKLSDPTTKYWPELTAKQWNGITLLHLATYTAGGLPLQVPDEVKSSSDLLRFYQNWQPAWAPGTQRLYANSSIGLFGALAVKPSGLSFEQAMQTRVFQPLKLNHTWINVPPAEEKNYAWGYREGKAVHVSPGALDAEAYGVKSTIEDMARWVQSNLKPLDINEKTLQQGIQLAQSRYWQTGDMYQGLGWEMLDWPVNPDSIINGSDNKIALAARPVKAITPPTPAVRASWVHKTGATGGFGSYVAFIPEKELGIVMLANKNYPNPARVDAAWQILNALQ
#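 AmpC (5.3 nM in the dispensed reagent) in 20 mM phosphate pH 7.0 with 0.01% (detergent screen) or 0.0001% Triton X-100 was preincubated with compounds for 15 min at room temperature. Nitrocefin was then added from an 800 uM solution, and hydrolysis was followed at 480 nm.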
# RE007 growth inh – less growth of the S. pombe RE007 Vpr strain | S. pombe RE007 Vpr strain, BacTiter-Glo ATP luminescence, 24 h | Potency, µM (titrated, usually from 92.2 µM), without a hit: at the highest dose activity change, negative = less growth, most hits filed as inhibitors | 360,000 tested, 0.21% active | AID 651644; active = well fitted falling curve with a large enough effect; inconclusive = small, poorly fitted or top-dose-only effect; inactive = no such curve, though single readings can be large or run the other way; also: nearly all actives have a fitted effect of over 50% in size
#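 Fission yeast RE007 carrying one integrated HIV-1 vpr copy, seeded at OD 0.01 in PMG+AL medium with 23 nL pinned compound. Grown 24 h at 30 degrees; viability read by BacTiter-Glo luminescence after 5 min.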
# AMA1-RON2 inh – AMA1-RON2 (P. falciparum) interaction inhibition. AlphaScreen AMA1-biotinylated RON2 peptide binding. Potency, µM (series often up to 58.2 µM), for the others: at the top dose activity change, negative = inhibition, hits mostly inhibitors. 360,000 tested, 0.2% active. AID 720542;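 also: 0% = vehicle wells and -100% = peptide control; nearly all actives have a fitted effect of over 45% in size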
#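 AMA1 (3D7) with his tag at 25 nM final met compounds first, then biotinylated RON2 peptide at 25 nM; detection used donor plus acceptor beads, 10 µg/mL apiece, read by AlphaScreen after 30 min at room temperature.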
# Sm TGR inh – inhibitors of Schistosoma mansoni thioredoxin glutathione reductase. 360,000 tested, 3% active. Potency, µM (titrated, usually from 114 µM), for the others: at the highest dose activity change, negative = inhibition, usual class: inhibitors. Q962Y6. purified TGR, DTNB reduction, TNB absorbance 405 nm; also: nearly all actives have a fitted effect of over 60% in size
#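 Kinetic colorimetric format: TGR-catalysed, NADPH-driven DTNB reduction monitored via TNB absorbance. Enzyme dispensed at 20 nM; compound exposure 15 min at room temperature before reaction start.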
# AmpC inh detg – inhibitors of E. coli AmpC beta-lactamase with detergent; Potency, µM (doses to about 114 µM), without a hit: top-dose activity change, negative = inhibition, most hits filed as inhibitors; AmpC hydrolysis of nitrocefin, absorbance 480 nm, 0.01% Triton; 370,000 tested, 0.041% active; P00811;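 also: 0% = no-compound wells and -100% = no-enzyme wells; nearly all actives have a fitted effect of over 25% in size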
#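 20 mM phosphate pH 7.0 + 0.01% (detergent screen) or 0.0001% Triton X-100; 5.3 nM AmpC reagent; cpd preinc 15 min RT; nitrocefin (800 uM stock) to start; A480 q20 s × 4 min; Activity was normalised to no-enzyme and no-compound control wells.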
# * marks the source's active call; other numbers are inactive results; ? = inconclusive; . = not tested or not shown; [ ] = remark or other dose. The list is not random: actives were taken first. Their share in the collection is about 3.2%. Unless noted, calls follow the shape of the dose curve; as a rule, active = well fitted curve in the direction sought with a large enough effect; inconclusive = small, poorly fitted or top-dose-only effect, or another doubt; inactive = no such curve, though single readings can be large; an effect the other way counts as inactive or inconclusive. Unless noted, % is scaled to controls: 0 for no effect and ±100 for the full control effect; potency is read from the fitted curve at half-maximal effect.
SMILES,AmpC inh no detg,RE007 growth inh,AMA1-RON2 inh,Sm TGR inh,AmpC inh detg
CC1=C(C(=O)N2CCN(c3cccc(Cl)c3)CC2)C2(CCCCC2)OC1=O,.,.,.,-16.0%,18.7%
CCc1cccc(NC(=O)c2oc3ccc4c(c3c2C)C(=O)CC(C)(C)O4)c1,.,.,.,-0.7%,25.6%
O=C(OCC(=O)N1c2ccccc2Sc2ccccc21)C1CC(=O)N(Cc2ccco2)C1 (stereo not given),128.1%,5.9%,-8.3%,28.2µM*,?
Cc1ccc(CNC(=O)c2ccc(CS(=O)Cc3ccccc3Cl)o2)cc1 (stereo not given),91.7%,0.8%,8.8%,35.5µM*,1.7%
COc1ccc(NC2=C(Cl)C(=O)N(c3ccccc3)C2=O)c(OC)c1,-17.9%,?,-0.5%,5.62µM*,0.3%
NS(=O)(=O)c1ccc(NC(=O)c2ccc(S(=O)(=O)N3CCc4ccccc43)cc2)cc1,17.8µM*,-0.8%,-11.6%,-2.3%,-6.0%
CN(C)c1ccc(NC(=O)Nc2cccc(Cl)c2)cc1,5.01µM*,-4.1%,?,-31.0%,?
COc1cc(NC(=O)C2CCN(S(=O)(=O)c3c(C)noc3/C=C/c3cccs3)CC2)cc(OC)c1,.,.,.,17.9%,0.1%
Cc1oc(-c2cccc(Cl)c2)nc1CS(=O)(=O)CC(=O)NC(C)CCc1ccccc1 (stereo not given),.,.,.,?,1.0%
CCSc1nc2sc3c(c2c(=O)[nH]1)CCCC3,-20.5%,14.3%,-15.6%,1.1%,?
CCN1CCN(C(c2cccc(OC)c2)c2sc3nc(C)nn3c2O)CC1 (stereo not given),-14.6%,-2.8%,-6.2%,0.3%,-2.9%
O=C(C1=C(O)C(=O)N(CCCN2CCOCC2)C1c1ccc(Cl)cc1)c1cc2ccccc2o1 (stereo not given),-1.8%,-10.0%,-1.5%,?,-6.3%
Cc1cccc(OCCOc2ccccc2C=C(C#N)C#N)c1,-28.0%,-15.1%,1.7%,2.51µM*,1.4%
O=C1NC(=O)N(Cc2ccc(F)cc2)C(=O)/C1=C\C=C\c1ccco1,-49.0%,2.1%,-15.0%,7.94µM*,5.6%
COc1ccc(C(C)=O)cc1COC(=O)CCNS(=O)(=O)c1ccc(C(C)=O)cc1,-8.3%,10.4%,-16.2%,10µM*,-12.0%
CCOC(=O)c1c(-n2cnnn2)sc2c1CCCC2,-23.7%,4.5%,-11.9%,-0.2%,4.6%
O=C(NNC(=O)c1cc(-c2ccco2)nc2ccccc12)c1ccccc1,-30.0%,3.7%,51.6%,11.2µM*,-5.8%
Nc1cc(Cl)ccc1N1CCCCCC1,-9.2%,-7.0%,-6.0%,6.31µM*,-10.7%
Cc1[nH]n(-c2ccccc2)c(=O)c1C(c1ccc([N+](=O)[O-])cc1)c1c(C)[nH]n(-c2ccccc2)c1=O,5.8%,-4.1%,-4.8%,?,6.6%
CC(=O)c1cccc(-n2c(CCC(=O)O)ccc2-c2ccc(C)cc2)c1,-27.1%,-8.6%,-11.5%,31.6µM*,3.9%
Oc1c(N=Nc2ccccn2)ccc2ccccc12,-14.9%,17.8µM*,?,-3.9%,-8.7%
COc1cc(OC)c(NC(=O)Cn2c(=O)oc3cc(S(=O)(=O)N4CCCC4)ccc32)cc1Cl,.,.,.,-0.3%,3.4%
CC[n+]1c(/C=C/Nc2ccccc2)oc2ccc(OC)cc21,-7.4%,0.7%,4.8%,.,-1.2%
COCCn1c(-c2ccc(-c3ccccc3Cl)o2)nc2c1c(=O)[nH]c(=O)n2CC(C)C,-39.3%,-0.7%,-11.6%,31.6µM*,1.3%
O=C1OC(Nc2ccc3c(c2)OCO3)c2ccccc21 (stereo not given),-32.4%,-5.2%,-18.6%,8.91µM*,-1.9%
SMILES,AmpC inh no detg,RE007 growth inh,AMA1-RON2 inh,Sm TGR inh,AmpC inh detg
C/C(=N\N=C(/N)SC1CC(=O)N(c2ccc(Br)cc2)C1=O)c1cccs1 (stereo not given),-29.3%,-0.6%,39.3%,14.1µM*,0.7%
CCN(CC)S(=O)(=O)c1ccc(OC)c(NC(=O)/C=C/c2ccco2)c1,-24.4%,-9.4%,-8.9%,3.16µM*,2.6%
CCOC(=O)Cn1c(-c2cccs2)cc2cc(Cl)ccc21,.,.,.,-0.8%,-2.7%
O=C(Nc1cccc(S(=O)(=O)NC2=NCCC2)c1)c1ccc(=O)[nH]c1,-6.3%,11.1%,0.0%,5.62µM*,-3.2%
COc1ccc(OC)c(CNC(=O)C2CCN(S(=O)(=O)N3CCCC3)CC2)c1,4.2%,3.9%,-5.7%,79.4µM*,-0.5%
N#Cc1ccccc1NC(=S)NC(=O)c1cccs1,-19.8%,-21.3%,103.0%,3.55µM*,-11.9%
NNC(=S)Nc1ccc(Cl)cc1,-38.4%,3.5%,31.4%,-35.9%,-0.3%
